The list shows a part of the results. No count for the full screen is at hand.
Target: furin, P09958
Assay: furin cleavage Z-score vs untreated control; higher = more cleavage, active = 3.5 or more, inactive = 1 or less, 8 variable residues between constant flanks
Procedure: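 Multiplexed peptide-cDNA fusion cleavage assay. 8-mer variable peptides flanked by constant Cys-Ala (N-term) and Ala-Gly-Asn-Ala-Ser-Ala-Ser-Ala (C-term) and conjugated to a cDNA oligonucleotide were bead-immobilised via the N-terminus. They were treated with purified furin at a 1:10 enzyme:substrate ratio in 50 mM HEPES pH 7.5, 1 mM CaCl2, 100 mM NaCl for 7.5, 15 or 30 min. Released cDNA was counted by next-generation sequencing, and log counts versus no-furin controls were lowess-adjusted and converted to robust Z-scores.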

furin, P09958, sequence (P09958 whole entry): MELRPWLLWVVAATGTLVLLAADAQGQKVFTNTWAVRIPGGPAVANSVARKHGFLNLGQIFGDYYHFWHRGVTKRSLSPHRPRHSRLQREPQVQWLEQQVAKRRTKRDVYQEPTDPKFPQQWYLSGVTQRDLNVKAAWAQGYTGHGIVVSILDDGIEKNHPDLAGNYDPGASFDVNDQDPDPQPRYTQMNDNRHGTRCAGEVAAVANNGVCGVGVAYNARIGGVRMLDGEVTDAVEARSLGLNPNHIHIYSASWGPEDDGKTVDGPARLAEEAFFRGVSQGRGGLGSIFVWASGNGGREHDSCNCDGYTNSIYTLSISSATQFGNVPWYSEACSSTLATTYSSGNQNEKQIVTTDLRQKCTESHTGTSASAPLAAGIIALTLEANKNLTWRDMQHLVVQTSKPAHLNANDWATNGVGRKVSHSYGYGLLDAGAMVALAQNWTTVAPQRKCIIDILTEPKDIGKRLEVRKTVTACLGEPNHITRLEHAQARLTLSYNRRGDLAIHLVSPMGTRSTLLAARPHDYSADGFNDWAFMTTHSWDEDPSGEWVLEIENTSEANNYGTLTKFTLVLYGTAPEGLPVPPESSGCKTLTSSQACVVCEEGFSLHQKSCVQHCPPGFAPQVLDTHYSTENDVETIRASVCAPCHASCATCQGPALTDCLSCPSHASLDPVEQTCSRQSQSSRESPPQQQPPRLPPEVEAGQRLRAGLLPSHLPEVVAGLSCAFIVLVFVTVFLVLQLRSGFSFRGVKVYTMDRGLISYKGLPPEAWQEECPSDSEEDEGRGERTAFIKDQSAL

Sequence	furin cleavage Z-score (7.5 min)	furin cleavage Z-score (15 min)	furin cleavage Z-score (30 min)
CATDNRSRKRAGNASASA [FS-1658]	-0.57 (inactive)	0.304 (inactive)	-1.94 (inactive)
CAEVCTSTWVAGNASASA [HC2200]	-1.07 (inactive)	-0.375 (inactive)	0.694 (inactive)
CAAVEVDGAGAGNASASA [CS7]	0.521 (inactive)	0.0281 (inactive)	-2.24 (inactive)
CASLKRDVSLAGNASASA [FS-2473]	-0.763 (inactive)	0.0335 (inactive)	1.41
CASLKRQKRQAGNASASA [FS-502]	11.6 (active)	12.1 (active)	8.85 (active)
CAENPCHRPSAGNASASA [HC2341]	-0.397 (inactive)	1.48	0.0102 (inactive)
CALYRLGAVQAGNASASA [HC973]	0.321 (inactive)	-0.642 (inactive)	0.286 (inactive)
CAVQIVSTAAAGNASASA [HC690]	0.498 (inactive)	-1.18 (inactive)	-0.374 (inactive)
CAEVIKGGRHAGNASASA [HC852]	-2.02 (inactive)	-1.42 (inactive)	-1.4 (inactive)
CAKQGVSKRHAGNASASA [FS-261]	2.25	2.44	3.51 (active)
CASDGRGKRHAGNASASA [FS-1277]	6.1 (active)	6.45 (active)	6.27 (active)
CALLRIPQAIAGNASASA [HC329]	-0.657 (inactive)	-1.81 (inactive)	-0.194 (inactive)
CALLRRPFRQAGNASASA [FS-1361]	2.8	1.06	3.65 (active)
CASSNVSVAHAGNASASA [HC1554]	-2.36 (inactive)	-0.374 (inactive)	-0.657 (inactive)
CALLRRGKRHAGNASASA [FS-51]	11 (active)	10.8 (active)	8.35 (active)
CANLLRVFRQAGNASASA [FS-468]	0.426 (inactive)	-0.885 (inactive)	0.089 (inactive)

— the supplement of paper PMC3545927
